Screening results (PubChem BioAssay)
An excerpt weighted towards active compounds, which were near 3.5% of everything screened.
GPR151 ag = activators of human GPR151; PathHunter beta-arrestin GPR151 cells, luminescence; activation, % at 11.2 µM; hit rate 1% among 650,000; in the data active = activation above about 4.9%;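 note: 0% = median of compound wells and 100% = cells with positive control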
TEAD-YAP block = TEAD-YAP interaction inhibition | hit rate 1.4% among 640,000 | inhibition, % at 9.12 µM | HEK-TIYL cells, TEAD-Gal4/YAP UAS-luciferase luminescence | AID 1259422; in the data active = inhibition above about 32%;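 note: 0% = median of test compound wells and 100% = reference inhibitor wells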
FBW7 activator = human FBW7 E3 ligase activation, primary screen | Q969H0 | AlphaScreen FBW7–phospho-cyclin E peptide binding, activator screen | normalized activity (activation), % at 26.1 µM | hit rate 0.13% among 650,000 | AID 1259310; in the data active = normalized activity above about 1.9%;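 note: purified mutant Fbw7 with reduced substrate affinity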
MITF inh = blocks human microphthalmia-associated transcription factor | O75030 | AlphaScreen MITF homodimerization, bead proximity signal | inhibition, % at 2.6 µM | hit rate 0.91% among 650,000 | AID 1259374; in the data active = inhibition above about 50%;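 note: 0% = vehicle wells with protein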
Target sequence (O75030 whole entry, looked up): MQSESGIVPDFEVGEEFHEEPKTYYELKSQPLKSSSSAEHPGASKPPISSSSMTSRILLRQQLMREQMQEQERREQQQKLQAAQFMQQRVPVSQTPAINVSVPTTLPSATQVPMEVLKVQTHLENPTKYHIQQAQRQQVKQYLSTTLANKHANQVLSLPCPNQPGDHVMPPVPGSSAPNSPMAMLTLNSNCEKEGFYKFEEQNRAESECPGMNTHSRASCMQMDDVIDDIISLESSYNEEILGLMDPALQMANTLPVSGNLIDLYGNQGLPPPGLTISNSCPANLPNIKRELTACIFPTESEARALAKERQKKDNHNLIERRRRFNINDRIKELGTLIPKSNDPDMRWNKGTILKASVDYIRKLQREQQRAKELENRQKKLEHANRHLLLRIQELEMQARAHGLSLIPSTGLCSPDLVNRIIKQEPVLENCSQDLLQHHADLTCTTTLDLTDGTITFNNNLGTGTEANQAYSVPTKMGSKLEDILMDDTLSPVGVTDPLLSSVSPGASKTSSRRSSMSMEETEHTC
GPR151 confirm = confirmation of human GPR151 activators | GPR151 PathHunter beta-arrestin cells, luminescence, 90 min; % of EA-reagent control over plate median | shares compounds with GPR151 ag | 6,700 tested, under 10 active | activation, % at 11.2 µM;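 active = mean percent activation across replicates above the confirmation screen cutoff of 4.91%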
GPR119 ag = activates human GPR119 in a GPR151 counter-screen. shares compounds with GPR151 ag. GPR119 PathHunter beta-arrestin cells, luminescence, 90 min; 0 = compound-well median, 100 = enzyme-acceptor control. activation, % at 11.2 µM. hit rate 0.3% among 6,700. AID 1508611;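 active = mean percent activation in the counterscreen above 29.09%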;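 note: counterscreen on off-target GPR119 to flag nonselective hits from the GPR151 activator screen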
Active calls of the source: *; · = no result given; ! = not confirmed by another sample.

SMILES | GPR151 ag | TEAD-YAP block | FBW7 activator | MITF inh | GPR151 confirm | GPR119 ag
CC(=O)N1CCN(Cc2nc3cc(NC(=O)c4ccc(Cl)cc4)ccc3n2C)CC1 | 5.4* | -5 | 0 | 0 | 0 | 1
Cc1ccc(/C=N/Nc2ncnc3nc[nH]c23)cc1 | -2 | 29 | 0 | 9 | · | ·
Oc1ccc(Br)cc1-c1nnc2ccc3ccccc3n12 | 10* | 6 | 0 | 15 | 0 | 14
COc1ccccc1/C=C/CN1CCNC(=O)C1CC(=O)NC1CCOCC1 (stereo unspecified) | 4.9* | 7 | 0 | -6 | -1 | -11
Cc1cccc(N(CC(N)=O)C2SC(=O)N(Cc3cccc(C(=O)O)c3)C2=O)c1 (stereo unspecified) | 11* | -3 | 1 | 13 | 0 | -7
COc1ccc2nc(NCCNC(=O)c3ccc(OC)c(OC)c3)c(C#N)cc2c1 | -1 | -8 | 1 | -18 | · | ·
Cc1ccc(N2C(=O)C3CC=CC(C)C3C2=O)cc1 (stereo unspecified) | 12* | -17 | 0 | 7 | 0 | -4
COCCNC(=O)c1cccc(OC2CCN(Cc3cnc(SC)nc3)CC2)c1 | 7.9* | 3 | 0 | 12 | 0 | 2
O=C(Nc1cc(=O)[nH]c(=O)[nH]1)c1cc([N+](=O)[O-])ccc1Cl | 1 | -12 | 0 | 25 | · | ·
Cc1cc(C)c2sc(NC(=O)c3cc4ccccc4o3)nc2n1 | -2 | -46 | 0 | 8 | · | ·
Nc1nnc(SCC(=O)Nc2nnc(SCC(=O)Nc3ccc(Cl)c(Cl)c3)s2)s1 | 0 | 3 | 0 | -7 | · | ·
COc1ccccc1C(=O)N1CCN(c2ccccc2OC)CC1 | 2 | 8 | 0 | -8 | · | ·
O=Cc1cn(CC(=O)NCc2ccccc2)c2ccccc12 | 2 | 12 | 0 | -5 | · | ·
CCCCN(CC)S(=O)(=O)c1ccc(C(=O)Nc2sc3c(c2C(=O)OCC)CCN(C(C)C)C3)cc1 | 5.6* | -4 | 0 | -1 | -2 | -11
COc1cc2[nH]c(=S)nc(NCCNc3ccc([N+](=O)[O-])cc3C#N)c2cc1OC | 0 | -3 | 1 | 16 | · | ·
CCC1(c2ccc(F)cc2)NC(=O)N(Cc2ccccc2C#N)C1=O (stereo unspecified) | 5.7* | -3 | 0 | -4 | 1 | 12
COCc1nnc(NC(=O)COc2ccc([N+](=O)[O-])cc2)s1 | 0 | -13 | 0 | -16 | · | ·
CCOc1ccc(NC(=O)Nc2cccc(OC)c2)c([N+](=O)[O-])c1 | 10* | -13 | 0 | 1 | 0 | 0
O=S(=O)(NN=C1CCCCCC1)c1ccccc1 | 15* | 11 | 0 | 3 | -1 | -6
O=C(O)/C=C\C(=O)Nc1ccc([N+](=O)[O-])cc1 | 8.1* | -2 | 0 | -4 | 0 | -1
Cn1cc(S(=O)(=O)NCCC(c2ccccc2)c2ccccc2)c(=O)n(C)c1=O | 4.9* | 0 | 1 | 11 | 0 | 6
CCN(CC)c1nc(-c2ccc(C)cc2)nc2ccccc12 | 0 | -16 | 0 | -15 | · | ·
Clc1cccc(N2CCN(c3ncnc4c3nc3n4CCCCC3)CC2)c1 | 12* | 41* | 0 | 8 | 1 | 2
Cc1ccc2c(=O)c(CN3CCCCC3)c(C)[nH]c2c1C | 0 | 7 | 0 | 5 | · | ·
CCC(C)C(=O)Nc1nnc(SCC(=O)NC2CCCC2)s1 (stereo unspecified) | 0 | 5 | 0 | 13 | · | ·
SMILES | GPR151 ag | TEAD-YAP block | FBW7 activator | MITF inh | GPR151 confirm | GPR119 ag
CCOc1cccc2cc(-c3csc(Nc4ccccc4C(F)(F)F)n3)c(=O)oc12 | 8.1* | -5 | 0 | 10 | 0 | 4
CCN(CC(=O)NC)S(=O)(=O)c1ccc(Cl)cc1 | 7.6* | 4 | 1 | 6 | -2 | -17
CCN(CC)C(=O)C1CCCN(c2nc(NCc3nc4ccccc4[nH]3)c3ncn(C(C)C)c3n2)C1 (stereo unspecified) | 1 | 30 | 0 | -2 | · | ·
CC(N)(C(=O)O)c1ccc(Br)cc1 (stereo unspecified) | -1 | -2 | 1 | 23 | · | ·
Cc1ccc(-c2c(N3CCCCC3)c(=O)c2=O)cc1 | 6.8* | 0 | 0 | -3 | 0 | -11
COc1ccc(NC(=O)C(=O)NC2CCCCCC2)c(OC)c1 | 5.3* | -3 | 0 | 1 | -1 | -15
COc1ccc(/C=N/NC(=O)C(=O)Nc2cccc(Cl)c2)cc1OC | 7.4* | -4 | 0 | -7 | 0 | 2
c1ccc(COc2ccc(OCCCCn3cncn3)cc2)cc1 | -2 | -12 | 0 | 7 | · | ·
COc1ccc(S(=O)(=O)Nc2cc(S(N)(=O)=O)ccc2C)cc1 | 2 | 3 | 0 | -2 | · | ·
CN(CCO)c1cc(N2CCc3ccccc32)c2nonc2c1[N+](=O)[O-] | -1 | 19 | 0 | 6 | · | ·
COc1cc(OC)cc(C(=O)N2CCN(Cc3ccc4ccccc4c3)CC2)c1 | -2 | 6 | 0 | 39 | · | ·
CC(C)(C)NC(=O)CSc1nc2ccc(Cl)cc2[nH]1 | 1 | -7 | 0 | 3 | · | ·
COc1ccc(NC(=O)CSc2nc3ccc(N)cc3s2)cc1 | 0 | -24 | 0 | 10 | · | ·
O=C(NCCOc1ccccc1)c1cnc(N2CCOCC2)s1 | -2 | -31 | 0 | 14 | · | ·
COC(=O)c1ccc(NC(=O)c2c(NCc3ccc(C)o3)sc3c2CCCC3)cc1 | 8.1* | -7 | 0 | 14 | 1 | 0
CC(=O)CC(=O)Nc1cccc(Cl)c1 | 1 | -11 | 0 | 10 | · | ·
C=CCSc1nnc2c(n1)OC(/C=C/c1ccc([N+](=O)[O-])o1)Nc1ccc(Br)cc1-2 (stereo unspecified) | 9.1* | 27 | 0 | 32 | 2 | 9
COc1ccc(CC(=O)N2N=C(c3cccnc3)CC2(O)C(F)(F)F)cc1 (stereo unspecified) | 4.9* | 25 | 1 | 2 | 1 | 10
COC(=O)C1=C(C)N(Cc2ccc(C)cc2)C(=O)/C1=C\c1ccc([N+](=O)[O-])cc1 | -1 | -11 | 0 | -2 | · | ·
O=C(CN1CCN(S(=O)(=O)c2ccccc2)CC1)c1ccco1 | -1 | 6 | 0 | 11 | · | ·
Cc1cc(C(=O)Nc2ccc(F)cc2F)no1 | 6.5* | -27 | 1 | 8 | 0 | -3
COCCNc1nc(-c2ccc3[nH]ccc3c2)ccc1C(=O)NCCNC(C)=O | 0 | 9 | 0 | 24 | · | ·
CN1CCc2c(sc(NC(=O)c3cc(-c4ccccc4)nc4ccccc34)c2C(N)=O)C1 | -1 | 4 | 0 | 17 | · | ·
COc1cccc(CN(C(=O)/C=C/c2ccc(Cl)cc2)C2CCS(=O)(=O)C2)c1 (stereo unspecified) | 6.9* | 4 | 0 | 9 | 1 | 3
